The results in this text go back to the supplement of paper PMC8047044.

In test [1] the test system is Neuro-2a. Kind of test: neurite formation score, plate-normalized to DMSO control mean 5.04 (score (0-8 scale)); higher = more or longer neurites. The settings on record: 1 µM. The method, then: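 Neuro-2a mouse neuroblastoma cells in PLL-coated 96-well plates were pre-treated for 1 h in DMEM(+) with each kinase inhibitor at 1 µM, then switched to serum-free DMEM(-) with inhibitor to induce neurite outgrowth and fixed about 2-3 h later. Three blinded observers scored neurite formation from 0 (no neurites) to 8 (long neurites on almost all cells).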

Test [2] deals with Neuro-2a. The description is as above. The settings on record: 0.1 µM. The method, then: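 Neuro-2a mouse neuroblastoma cells in PLL-coated 96-well plates were pre-treated for 1 h in DMEM(+) with each kinase inhibitor at 0.1 µM, then switched to serum-free DMEM(-) with inhibitor to induce neurite outgrowth and fixed about 2-3 h later. Three blinded observers scored neurite formation from 0 (no neurites) to 8 (long neurites on almost all cells).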

Where “and” joins values, the source holds several entries; their conditions need not be identical. Equal entries are not always repeated. Structures can show the parent of a compound that is named as a salt.

Take `COc1ccc(Cl)cc1NC(=O)Nc1cc(C)nc2ccccc12`: the neurite formation score amounted to 3.91 in the test with Neuro-2a [1] and 5.04 in the test with Neuro-2a [2].
Regarding `CC[C@H](Nc1ncnc2[nH]cnc12)c1nc2cccc(F)c2c(=O)n1-c1ccccc1` [CAL-101 (Idelalisib, GS-1101)], the neurite formation score in the test on Neuro-2a [1] was determined as 4.57; with Neuro-2a [2] it was 4.71.
For `CN1CCC(COc2cnc(-c3cccc(Cn4nc(-c5cccc(C#N)c5)ccc4=O)c3)nc2)CC1` the same measures were 3.69 and 4.92.
For `COc1cc2ncnc(Sc3nnc(C)s3)c2cc1OC` the same measures were 4.96 and 4.25.
For `O=C(NOCC1CC1)c1ccc(F)c(F)c1Nc1ccc(I)cc1Cl` the same measures were 3.91 and 4.71.
As for `CNC(=O)c1cc(Oc2ccc(NC(=O)Nc3ccc(Cl)c(C(F)(F)F)c3)cc2)ccn1` [Sorafenib Tosylate], the neurite formation score in the test on Neuro-2a [1] came to 4.57; with Neuro-2a [2], 3.54.
With `NC(=S)N/N=C/c1ncccc1N` [Triapine], the neurite formation score in the test with Neuro-2a [1] was 4.88; in the test with Neuro-2a [2], 3.75.
In the case of `Cc1cnc(-c2cnc(NCCNc3ccc(C#N)cn3)nc2-c2ccc(Cl)cc2Cl)[nH]1`, the neurite formation score in the test with Neuro-2a [1] was 5.29 and 4.57; in the test with Neuro-2a [2], 4.92 and 4.04.
For the compound `COc1ccc(-c2nc(N3CCOCC3)c3sc(CN(C)c4ncc(C(=O)NO)cn4)cc3n2)cn1`, the values for the neurite formation score with Neuro-2a [1] and in the test on Neuro-2a [2] were 4.36 and 3.58, respectively.
For `CS(=O)(=O)N1CCN(Cc2cc3nc(-c4cccc5[nH]ncc45)nc(N4CCOCC4)c3s2)CC1` [GDC-0941 dimethanesulfonate], the values for the neurite formation score in the test on Neuro-2a [1] and with Neuro-2a [2] were 2.8 and 2.09, respectively.
Take `CN(C)C(=O)c1cc2cnc(Nc3ccc(N4CCNCC4)cn3)nc2n1C1CCCC1`: the results for the neurite formation score in the test on Neuro-2a [1] and with Neuro-2a [2] were 4.96 and 4.58, respectively.
For `O=C(COc1ccc(Cl)cc1)NC1CCC(NC(=O)COc2ccc(Cl)cc2)CC1` (stereo not drawn) [ISRIB (trans-isomer)] the same measures were 4.54 and 4.42.
For `CO[C@H]1C[C@@H]2CC[C@@H](C)[C@@](O)(O2)C(=O)C(=O)N2CCCC[C@H]2C(=O)O[C@H]([C@H](C)C[C@@H]2CC[C@@H](OCCO)[C@H](OC)C2)CC(=O)[C@H](C)/C=C(\C)[C@@H](O)[C@@H](OC)C(=O)[C@H](C)C[C@H](C)/C=C/C=C/C=C/1C` [Everolimus (RAD001)], in that order: 4.57 and 5.54.
For `Cn1cc(-c2ccc3nnc(Sc4ccc5ncccc5c4)n3n2)cn1` the same measures were 4.24 and 5.04.
Turning to `Clc1ccc(Nc2nnc(Cc3ccncc3)c3ccccc23)cc1` [Vatalanib], the neurite formation score came out at 4.69 in the test with Neuro-2a [1] and 4.92 with Neuro-2a [2].
For `O=c1c(-c2ccc(O)cc2)coc2cc(O)cc(O)c12` [Genistein] the same measures were 4.57 and 3.38.
For `CN1CCN(S(=O)(=O)c2ccc(-c3cnc(N)c(C(=O)Nc4cccnc4)n3)cc2)CC1` the same measures were 2.88 and 4.75.
For `Oc1cc(O)cc(/C=C/c2ccc(O)c(O)c2)c1` [Piceatannol], in that order: 4.88 and 4.75.
For the compound `CCCCCCCCCCCCCCCCOP(=O)([O-])OCC[N+](C)(C)C` [Miltefosine], the results for the neurite formation score in the test with Neuro-2a [1] and in the test with Neuro-2a [2] were 5.63 and 2.58, respectively.
As to `CC(=O)Nc1nc(C)c(-c2ccc(Cl)c(S(=O)(=O)NCCO)c2)s1`, the results for the neurite formation score in the test on Neuro-2a [1] and in the test on Neuro-2a [2] were 4.57 and 3.88, respectively.
On to `c1cc(-c2cnn3cc(-c4ccc(OCCN5CCCCC5)cc4)cnc23)ccn1` [Dorsomorphin 2HCl], for which the neurite formation score is 4.96 in the test with Neuro-2a [1] and 3.92 with Neuro-2a [2].
For `CCN(CCCOc1ccc2c(Nc3cc(CC(=O)Nc4cccc(F)c4)[nH]n3)ncnc2c1)CCOP(=O)(O)O` the same measures were 4.91 and 4.71.
For `C=CC(=O)N1CCC[C@@H](n2nc(-c3ccc(Oc4ccccc4)cc3)c3c(N)ncnc32)C1` the same measures were 3.24 and 4.38.
`c1nc2c(NC3CCCCC3)nc(Nc3ccc(N4CCOCC4)cc3)nc2[nH]1` [Reversine]: the neurite formation score stood at 5.02 in the test on Neuro-2a [1] and 4.92 in the test on Neuro-2a [2].
For `Cc1cnc(Nc2ccc(N3CCN(C)CC3)cc2)nc1Nc1cccc(S(=O)(=O)NC(C)(C)C)c1` the same measures were 2.36 and 2.58.
Take `CCOC(=O)c1cnc2ccc(-c3cncc(NS(=O)(=O)c4ccccc4)c3)cn12`: the results for the neurite formation score in the test with Neuro-2a [1] and in the test on Neuro-2a [2] were -0.457 and 0.0843, respectively.
For `CCOc1cc(N2CCC(O)CC2)ccc1Nc1ncc2c(n1)N(C)c1ccccc1C(=O)N2C`, in that order: 4.69 and 4.92.
For `O=C(NC1CCNCC1)c1n[nH]cc1NC(=O)c1c(Cl)cccc1Cl` the same measures were 5.57 and 5.88.
For `CN(C[C@@H]1COCCO1)S(=O)(=O)Nc1ccc2ccc3ncc(-c4cnn(C)c4)cc3c(=O)c2c1`, in that order: 5.29 and 4.25.
For `N#CC1(c2ccc(NC(=O)c3cccnc3NCc3ccncc3)cc2)CCCC1` [Apatinib], the neurite formation score with Neuro-2a [1] was 4.54; with Neuro-2a [2], 4.08.
For `COc1cc(CCc2cc(NC(=O)c3ccc(N4CC(C)NC(C)C4)cc3)n[nH]2)cc(OC)c1` (configuration not stated) the same measures were 3.9 and 4.21.
Take `COc1cc(N2CCC(N)CC2)ccc1Nc1ncc(Cl)c(-c2c[nH]c3ccccc23)n1`: the neurite formation score with Neuro-2a [1] turned out to be 4.63; with Neuro-2a [2] it was 4.92.
For `c1cncc(CN2CCC(n3ncc4c(N5CCOCC5)nc(-c5ccc6[nH]ccc6c5)nc43)CC2)c1`, in that order: 1.54 and 0.751.
For `CC(C)(C)Cn1c(N)nc2ccc(-c3[nH]c(C(C)(C)C)nc3-c3ccc(F)cc3)nc21`, in that order: 4.57 and 5.54.
For `CN1CCN(C2CCN(C(=O)Nc3cc(Oc4ccc(NC(=O)C5(C(=O)Nc6ccc(F)cc6)CC5)c(F)c4)ccn3)CC2)CC1` [Golvatinib (E7050)] the same measures were 4.14 and 3.76.
Regarding `CC(=O)Nc1cccc(-n2c(=O)n(C3CC3)c(=O)c3c(Nc4ccc(I)cc4F)n(C)c(=O)c(C)c32)c1` [Trametinib DMSO solvate], the neurite formation score was determined as 5.02 in the test on Neuro-2a [1] and 4.92 in the test on Neuro-2a [2].
